PostGolgi yeast – growth inhibition of a yeast mutant, post-Golgi transport screen; 98,000 compounds, 0.9% hits; inhibition, % at 10 µM; AID 739; post-Golgi transport phenotypic cell assay;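 note: yeast cells grown in 1536-well plates; yeast grown about 18 h at 30C before absorbance read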
PostGolgi ctrl – yeast control strain growth, post-Golgi counter-screen. efflux-deficient yeast background strain, growth absorbance A615, 16 h. AID 738. 98,000 compounds, 5% hits. inhibition, % at 10 µM
DAT uptake mod – changed human dopamine transporter uptake under cocaine IC80; LLC-PK1 hDAT cells, [14C]-dopamine uptake with cocaine IC80; actives deviate in either direction; 110,000 compounds, 1.3% hits; Q01959; B-score at 10 µM;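 active = Z score or B-score, a plate-position-corrected score, falls beyond the plate's 99.7% confidence bounds, in either direction; inactive = both scores lie inside the 99.7% bounds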;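 note: scored against the spread of the other compound wells on the same plate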
Smad3 inh – blocks human Smad3 binding to FoxH1 peptide; TR-FRET Smad3/Dy647-FoxH1 peptide binding, europium anti-His; inhibition, % at 25 µM; 88,000 compounds, 0.29% hits;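 active = compounds that reduce the energy-transfer binding signal between the protein and its labelled peptide by more than half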;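 note: 0% = Smad3 plus labelled peptide maximal FRET and 100% = peptide-only background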
Target sequence (P84022 whole entry, looked up): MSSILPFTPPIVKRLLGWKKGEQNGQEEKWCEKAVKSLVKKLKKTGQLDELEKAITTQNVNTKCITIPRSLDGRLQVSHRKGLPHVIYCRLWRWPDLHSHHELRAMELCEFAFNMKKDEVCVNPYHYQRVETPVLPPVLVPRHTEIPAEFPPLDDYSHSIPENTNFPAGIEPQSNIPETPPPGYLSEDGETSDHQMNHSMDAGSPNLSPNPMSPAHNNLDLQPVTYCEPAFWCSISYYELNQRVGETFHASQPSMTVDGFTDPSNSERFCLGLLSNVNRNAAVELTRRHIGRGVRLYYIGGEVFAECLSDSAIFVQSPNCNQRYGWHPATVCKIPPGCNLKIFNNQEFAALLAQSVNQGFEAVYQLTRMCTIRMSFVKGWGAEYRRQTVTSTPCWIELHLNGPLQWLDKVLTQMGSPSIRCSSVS
TNAP act DEA – human TNAP activation, intermediate phosphate acceptor | P05186 | purified TNAP, CDP-star luminescence, 100 mM DEA, 30 min; active compounds read high; scale: 0 levamisole-inhibited, 1 vehicle-only enzyme | activation factor at 20 µM | 64,000 tested, under 10 active | AID 813;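 active = activation factor of at least 2 at 20 µM, relative to controls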
Cav3 T inh – blocks human Cav3.2 T-type calcium channel; 100,000 compounds, 4% hits; AID 449739; B-score at 10 µM; Cav3.2-expressing cells, Fluo-4 calcium fluorescence FDSS; active compounds read low;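 active = single-dose well whose peak fluorescence ratio is a statistical outlier from its plate by either plate-standardised score or position-corrected B-score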
* = called active by the depositor; . = no result given. Sampled rows, rich in hits. Any-hit rate of the full collection: about 8.7%. Cut-off read from the data, not from the text of the source, unless noted: active = inhibition above about 30%; inactive = the rest.

SMILES	PostGolgi yeast	PostGolgi ctrl	DAT uptake mod	Smad3 inh	TNAP act DEA	Cav3 T inh
c1coc(Cn2nnnc2CN2CCN(C3CCCCC3)CC2)c1	-1	4	-0.058	-3	0.9	0.0047
CCOc1ccc2c(c1)n([O-])c1c([n+]2=O)CCCC1	5	-6	0.73	-4	0.8	1.1
CCOC(=O)c1ccc(NC(=O)Nc2ccc3c(c2)OCCO3)cc1	-5	7	1.4	4	1	-0.04
Cc1ccc(C(C#N)c2ccc3c(C(F)(F)F)cc(C(F)(F)F)nc3n2)cc1 (configuration not stated)	-2	13	-0.018	2	.	-0.94
CC(CCc1ccccc1)NC(=O)/C=C/c1ccccc1 (configuration not stated)	6	40*	0.61	.	.	0.47
CC1CCCN(CCC(=O)c2ccc(Br)cc2)C1 (configuration not stated)	3	14	-0.0035	.	0.9	1.1
COc1ccc(S(=O)(=O)N(CCCN2CCOCC2)Cc2cccc3ccccc23)cc1	6	2	0.99	-10	.	-0.87
NC1=NC[C@H](Cc2ccccc2)N1CCc1cccc(F)c1	.	.	0.6	.	.	-0.048
COc1cccc(/C=N/NC(=O)c2ccc(OCc3cccc(Br)c3)cc2)c1	0	12	1.3	.	.	-6*
O=C(Nc1sc2c(c1C(=O)NCC1CCCO1)CCCC2)c1cccs1 (configuration not stated)	86*	68*	-2.1	11	0.9	-0.28
COc1ccccc1-n1cnnc1SC1CCOC1=O (configuration not stated)	-2	-2	-0.13	-2	0.9	.
O=C(CSc1nc2ccccc2[nH]1)Nc1ccc2c(c1)OCCO2	-4	-10	0.82	21	1	-3.9*
O=C(NCCn1cc(SCc2ccc(F)cc2)c2ccccc21)c1ccccc1F	.	.	-0.41	.	.	-4.7*
CC(=O)Nc1ccc(C(=S)NCc2ccco2)cc1	12	-7	0.2	.	.	.
CN1CCN(Cn2cc(/C=C/C(=O)c3ccccc3)c3ccccc32)CC1	15	34*	0.44	6	.	-0.49
CC(C)c1nc(SCc2c(F)cccc2Cl)c2c(=O)n(C)c(=O)n(C)c2n1	1	12	3.3*	4	1	-1.9
COc1ccc(C(C#N)Nc2ccccc2)cc1 (configuration not stated)	-1	0	4.6*	2	.	-0.89
O=C(Nc1ccc2c(c1)CCC2)c1ccc(Br)o1	23	16	2.2*	.	.	-2.2
CC1CCN(CCCNC(=O)c2ccc(CS(=O)(=O)Cc3ccccc3F)o2)CC1	.	.	0.16	-9	1	0.78
C=CCn1c2ccccc2c2nnc(SCN3C(=O)c4ccccc4C3=O)nc21	39*	28	-0.015	.	0.8	-0.3
CCOc1ccc(-c2onc(C(F)(F)F)c2-c2cscn2)c(O)c1	-7	3	1.1	.	.	-1.5
CCn1c(=O)[nH]c2cc(C(=O)N3CCN(c4ccccc4)CC3)ccc2c1=O	36*	5	-1.2	.	1	-0.3
COC(=O)c1cc(NCc2ccc3c(c2)OCO3)ccc1N1CCOCC1	-8	7	1.5	6	0.9	-0.55
O=C(c1ccc(F)cc1)c1ccc(N2CCCC2)cc1	6	42*	0.62	-12	0.9	0.63
CCC(=O)Nn1cnc2c(c1=O)C1(CCCCC1)Cc1ccccc1-2	3	31*	-0.46	-3	.	-1.2
SMILES	PostGolgi yeast	PostGolgi ctrl	DAT uptake mod	Smad3 inh	TNAP act DEA	Cav3 T inh
Cc1nnc(-c2cccc(Br)c2)c2cn(-c3cccc(Br)c3)nc12	7	19	-0.85	.	.	-0.5
Cc1ccc(Cl)cc1N1CCN(C(=O)C2CCN(S(=O)(=O)c3cccnc3)CC2)CC1	-6	13	1.4	11	0.8	-0.45
Cc1ccc(S(=O)(=O)N(CC(=O)N2CCN(c3ccc(F)cc3)CC2)C2CCCCC2)cc1	-8	13	1	9	.	-5.8*
COc1ccc(C2CC(C(F)(F)F)n3nc(C(=O)NCc4c(C)nn(C)c4C)c(Cl)c3N2)cc1 (configuration not stated)	1	0	0.32	13	0.9	-0.023
CCc1ccc(N(C(=O)c2csnn2)C(C(=O)NCc2ccccc2)c2ccco2)cc1 (configuration not stated)	6	-1	0.17	-2	.	-2.7
CCC(C(=O)NC(C)(C)C)N(C(=O)Cn1nnc(-c2ccccc2F)n1)c1cccc2c1CCCC2 (configuration not stated)	4	1	-1	.	.	-2.1
CCOC(=O)CNC(=O)Nc1nnc(-c2ccc(OCC)cc2)o1	-6	1	0.027	-4	1	-0.33
O=C(CS(=O)(=O)c1cn(Cc2ccc(F)cc2)c2ccccc12)N1CCOCC1	.	.	-0.58	.	.	0.28
COc1ccc(Cl)cc1N1C(=O)/C(=C\c2sccc2C)N=C1SCC(=O)NC1CC1	-1	18	-0.72	.	.	-6.2*
O=C(NCc1ccncc1)c1nnc(Cc2c(F)cccc2Cl)o1	3	31*	-0.87	6	0.9	0.41
CCC(C)n1c(SCC(=O)Nc2cc(C)on2)nc2ccccc2c1=O (configuration not stated)	-6	2	0.15	-13	.	-2
CCN(c1ccccc1)S(=O)(=O)c1ccc(NCC2COc3ccccc3O2)nc1 (configuration not stated)	15	56*	0.48	4	0.9	-4.8*
CC1=C(C(=O)Nc2ccccc2)C(c2ccc(C)o2)N2C(=O)CSC2=N1 (configuration not stated)	0	-1	-0.21	-1	1	-7.9*
NS(=O)(=O)c1ccc(S(=O)(=O)NCCc2ccccc2)cc1	-11	-2	-0.042	1	1	0.82
CC1OC2(OC1C)C(=O)Nc1ccccc12 (configuration not stated)	3	2	0.82	1	.	-3.1
CCOC(=O)C1=C(C)N(c2nonc2NC(C)=O)C(N)=C(C#N)C1c1ccccc1F (configuration not stated)	1	0	-0.93	.	0.9	-1.2
Cc1ccc(CSCCNC(=O)c2ccc(Cl)c(S(=O)(=O)N3CCOCC3)c2)cc1	-8	14	-0.03	-2	.	-7.4*
CC1CCCN(CCOCCOc2ccc(Cl)cc2Br)C1 (configuration not stated)	103*	22	-0.96	.	.	-0.17
Cc1nn(C(=O)c2ccc3c(c2)OCO3)c(N)c1-c1ccccc1	6	9	0.26	-1	0.8	-0.98
Cc1sc2nc(CN3CCN(S(=O)(=O)c4cccc5nonc45)CC3)[nH]c(=O)c2c1C	4	6	1.4	-2	0.8	-0.37
CC1=C(C(=O)Nc2ccccc2)C(c2ccc(C)o2)n2c(s/c(=C/c3ccccc3)c2=O)=N1 (configuration not stated)	-2	15	0.053	-1	.	-3.2
O=C(CSc1nc2ccccc2[nH]1)Nc1ccccc1N1CCOCC1	-2	-2	-0.84	14	0.9	0.15
COc1ccc(-c2nnc(SCc3nnc(-c4ccc(Cl)cc4)o3)n2-c2ccccc2)cc1	-2	20	0.5	0	1	-8.4*
O=S(=O)(NCc1ccco1)c1cccc2cccnc12	-1	0	-0.093	-6	0.8	1.9
Cc1ccc(NC(=O)c2onc(C)c2Cl)cc1	-5	9	-2.6*	-9	.	-1.4
